Legend:
Assay in all cases: yeast three-hybrid, YBZ-1, SC-Leu-His + 0.5 mM 3-AT, 4 days
Settings in all cases: tags: N-Gal4 AD-HA kept; label: inside an RPR1-promoter hybrid RNA with tandem MS2 sites; ssRNA
PUM1 PUF domain R3-LNA = PUM1 PUF domain R3-LNA (Homo sapiens, UniProt Q14671 828-1176, C935L;R936N;Q939A)
Procedure, shortened: (§1)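 The interaction score is the logarithmic change in variant frequency from input to selection. It uses log2, with a pseudocount of 1 for absent variants, and frequencies came from PCR-amplified, Illumina-sequenced repeat regions. The libraries were Pumilio-1 PUF domains randomized at the three base-contacting residues per repeat, co-expressed with matching RNA elements in strain YBZ-1 (LexA–MS2 coat fusion, HIS3 reporter). Plating lasted four days on SC-Leu (input) or SC-Leu-His + 0.5 mM 3-AT (selection).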

PUM1 PUF domain R3-KSS = PUM1 PUF domain R3-KSS (Homo sapiens, UniProt Q14671 828-1176, C935K;R936S;Q939S)
Procedure, shortened: as §1

PUM1 PUF domain R3-LYT = PUM1 PUF domain R3-LYT (Homo sapiens, UniProt Q14671 828-1176, C935L;R936Y;Q939T)
Procedure, shortened: as §1

PUM1 PUF domain R6-RWW = molecular target: T1, PUM1 PUF domain R6-RWW (Homo sapiens, UniProt Q14671 828-1176, N1043R;Y1044W;Q1047W)
T1 sequence: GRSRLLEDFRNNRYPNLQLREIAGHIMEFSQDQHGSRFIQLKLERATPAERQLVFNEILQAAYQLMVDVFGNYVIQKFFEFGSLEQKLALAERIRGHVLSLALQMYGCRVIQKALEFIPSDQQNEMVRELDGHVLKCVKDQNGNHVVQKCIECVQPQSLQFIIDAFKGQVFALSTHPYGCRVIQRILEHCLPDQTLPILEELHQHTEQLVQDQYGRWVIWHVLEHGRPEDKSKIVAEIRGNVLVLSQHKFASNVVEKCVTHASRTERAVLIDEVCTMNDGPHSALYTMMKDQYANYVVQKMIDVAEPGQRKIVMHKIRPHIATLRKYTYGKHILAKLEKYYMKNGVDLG
Procedure, shortened: as §1

PUM1 PUF domain R1-SRE = PUM1 PUF domain R1-SRE (Homo sapiens, UniProt Q14671 828-1176, Q867E)
Procedure, shortened: as §1

PUM1 PUF domain R2-SWR = PUM1 PUF domain R2-SWR (Homo sapiens, UniProt Q14671 828-1176, N899S;Y900W;Q903R)
Chain of PUM1 PUF domain R2-SWR (Q14671 828-1176 N899S/Y900W/Q903R): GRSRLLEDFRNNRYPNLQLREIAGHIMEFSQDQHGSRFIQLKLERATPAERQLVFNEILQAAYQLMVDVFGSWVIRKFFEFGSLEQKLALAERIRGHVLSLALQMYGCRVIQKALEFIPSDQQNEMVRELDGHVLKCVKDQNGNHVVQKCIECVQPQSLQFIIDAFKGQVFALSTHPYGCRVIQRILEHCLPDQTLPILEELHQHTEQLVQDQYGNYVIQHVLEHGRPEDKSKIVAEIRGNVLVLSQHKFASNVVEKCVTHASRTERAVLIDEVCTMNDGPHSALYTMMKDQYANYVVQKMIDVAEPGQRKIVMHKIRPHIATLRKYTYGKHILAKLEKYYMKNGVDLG
Procedure, shortened: as §1

PUM1 PUF domain R5-NGS = PUM1 PUF domain R5-NGS (Homo sapiens, UniProt Q14671 828-1176, C1007N;R1008G;Q1011S)
Chain of PUM1 PUF domain R5-NGS (Q14671 828-1176 C1007N/R1008G/Q1011S): as the sequence (Q14671 828-1176 N899S/Y900W/Q903R) above, with S72N, W73Y, R76Q, C180N, R181G, Q184S counted along it
Procedure, shortened: as §1

PUM1 PUF domain R1-RIM = PUM1 PUF domain R1-RIM (Homo sapiens, UniProt Q14671 828-1176, S863R;R864I;Q867M)
Procedure, shortened: as §1

PUM1 PUF domain R8-QFP = PUM1 PUF domain R8-QFP (Homo sapiens, UniProt Q14671 828-1176, N1122Q;Y1123F;Q1126P)
Procedure, shortened: as §1

Q: Which binding signal (PUM1 PUF domain R3-LNA) does the source give for “GGCUAGAACUAGUGGAUCCCCCGGCGCCCGGCGGCUCGAGCCCGGGUAAGUGUAAUUAGUCUGCAUGCCGCCGGGCGCCAUGCCUGCAGGUCGACUCUAGAAAACAUG” here?
A: Its binding signal is 2.71 log2 enrichment (interaction score).

Q: What about the binding signal (PUM1 PUF domain R3-KSS) of the same sequence?
A: The binding signal was 2.98 log2 enrichment (interaction score).

Q: And the binding signal (PUM1 PUF domain R3-LYT)?
A: Its binding signal is 5.26 log2 enrichment (interaction score).

Q: With “GGCUAGAACUAGUGGAUCCCCCGGCGCCCGGCGGCUCGAGCCCGGGUAAGUGUAAGUAGUCUGCAUGCCGCCGGGCGCCAUGCCUGCAGGUCGACUCUAGAAAACAUG” as the sequence, how does the binding signal (PUM1 PUF domain R3-LNA) read?
A: The binding signal was 3.41 log2 enrichment (interaction score).

Q: What does the source list for “GGCUAGAACUAGUGGAUCCCCCGGCGCCCGGCGGCUCGAGCCCGGGUAAGUGUAAAUAGUCUGCAUGCCGCCGGGCGCCAUGCCUGCAGGUCGACUCUAGAAAACAUG”?
A: binding signal (PUM1 PUF domain R6-RWW): 4.3 log2 enrichment (interaction score); binding signal (PUM1 PUF domain R3-LYT): 3.3 log2 enrichment (interaction score)

Q: Which binding signal (PUM1 PUF domain R1-SRE) does the source give for “GGCUAGAACUAGUGGAUCCCCCGGCGCCCGGCGGCUCGAGCCCGGGUAAGUGUAAAUGGUCUGCAUGCCGCCGGGCGCCAUGCCUGCAGGUCGACUCUAGAAAACAUG” here?
A: Its binding signal is 4.42 log2 enrichment (interaction score).

Q: With “GGCUAGAACUAGUGGAUCCCCCGGCGCCCGGCGGCUCGAGCCCGGGUAAGUGUAAACAGUCUGCAUGCCGCCGGGCGCCAUGCCUGCAGGUCGACUCUAGAAAACAUG” as the sequence, how does the binding signal (PUM1 PUF domain R2-SWR) read?
A: Its binding signal is 4.79 log2 enrichment (interaction score).

Q: “GGCUAGAACUAGUGGAUCCCCCGGCGCCCGGCGGCUCGAGCCCGGGUAAGUGUUAAUAGUCUGCAUGCCGCCGGGCGCCAUGCCUGCAGGUCGACUCUAGAAAACAUG” was tested. Which binding signal (PUM1 PUF domain R5-NGS) did it give?
A: Its binding signal is 4.12 log2 enrichment (interaction score).

Q: Which binding signal (PUM1 PUF domain R1-RIM) does the source give for “GGCUAGAACUAGUGGAUCCCCCGGCGCCCGGCGGCUCGAGCCCGGGUAAGUGUAAAUUGUCUGCAUGCCGCCGGGCGCCAUGCCUGCAGGUCGACUCUAGAAAACAUG” here?
A: The binding signal was 3.48 log2 enrichment (interaction score).

Q: Which binding signal (PUM1 PUF domain R8-QFP) does the source give for “GGCUAGAACUAGUGGAUCCCCCGGCGCCCGGCGGCUCGAGCCCGGGUAAGCGUAAAUAGUCUGCAUGCCGCCGGGCGCCAUGCCUGCAGGUCGACUCUAGAAAACAUG” here?
A: Its binding signal is 4.49 log2 enrichment (interaction score).

— publication PMC8384837, “Expanding the binding specificity for RNA recognition by a PUF domain”
